B1: CGCC (dsDNA)
DNA 1: GCTATCTAGTGCTCAGTACGCACTGCGCCAGGAAACTTCTGGCAGGACCAGGTCATGAGATCGGAAGAGCACACGTCTGAACTCCAGTCA
DNA 2: TGACTGGAGTTCAGACGTGTGCTCTTCCGATCTCATGACCTGGTCCTGCCAGAAGTTTCCTGGCGCAGTGCGTACTGAGCACTAGATAGC
RNA: AAUUUCUACUCUUGUAGAUAGGAAACUUCUGGCAGGACC
B2: GACG (dsDNA)
DNA 1: GCTATCTAGTGCTCAGTACGCACTGGACGAGGAAACTTCTGGCAGGACCAGGTCATGAGATCGGAAGAGCACACGTCTGAACTCCAGTCA
DNA 2: TGACTGGAGTTCAGACGTGTGCTCTTCCGATCTCATGACCTGGTCCTGCCAGAAGTTTCCTCGTCCAGTGCGTACTGAGCACTAGATAGC
RNA: AAUUUCUACUCUUGUAGAUAGGAAACUUCUGGCAGGACC
B3: CGGA (dsDNA)
DNA 1: GCTATCTAGTGCTCAGTACGCACTGCGGAAGGAAACTTCTGGCAGGACCAGGTCATGAGATCGGAAGAGCACACGTCTGAACTCCAGTCA
DNA 2: TGACTGGAGTTCAGACGTGTGCTCTTCCGATCTCATGACCTGGTCCTGCCAGAAGTTTCCTTCCGCAGTGCGTACTGAGCACTAGATAGC
RNA: AAUUUCUACUCUUGUAGAUAGGAAACUUCUGGCAGGACC
B4: GAAT (dsDNA)
DNA 1: GCTATCTAGTGCTCAGTACGCACTGGAATAGGAAACTTCTGGCAGGACCAGGTCATGAGATCGGAAGAGCACACGTCTGAACTCCAGTCA
DNA 2: TGACTGGAGTTCAGACGTGTGCTCTTCCGATCTCATGACCTGGTCCTGCCAGAAGTTTCCTATTCCAGTGCGTACTGAGCACTAGATAGC
RNA: AAUUUCUACUCUUGUAGAUAGGAAACUUCUGGCAGGACC
B5: GAAG (dsDNA)
DNA 1: GCTATCTAGTGCTCAGTACGCACTGGAAGAGGAAACTTCTGGCAGGACCAGGTCATGAGATCGGAAGAGCACACGTCTGAACTCCAGTCA
DNA 2: TGACTGGAGTTCAGACGTGTGCTCTTCCGATCTCATGACCTGGTCCTGCCAGAAGTTTCCTCTTCCAGTGCGTACTGAGCACTAGATAGC
RNA: AAUUUCUACUCUUGUAGAUAGGAAACUUCUGGCAGGACC
B6: CGCT (dsDNA)
DNA 1: GCTATCTAGTGCTCAGTACGCACTGCGCTAGGAAACTTCTGGCAGGACCAGGTCATGAGATCGGAAGAGCACACGTCTGAACTCCAGTCA
DNA 2: TGACTGGAGTTCAGACGTGTGCTCTTCCGATCTCATGACCTGGTCCTGCCAGAAGTTTCCTAGCGCAGTGCGTACTGAGCACTAGATAGC
RNA: AAUUUCUACUCUUGUAGAUAGGAAACUUCUGGCAGGACC
B7: CTAC (dsDNA)
DNA 1: GCTATCTAGTGCTCAGTACGCACTGCTACAGGAAACTTCTGGCAGGACCAGGTCATGAGATCGGAAGAGCACACGTCTGAACTCCAGTCA
DNA 2: TGACTGGAGTTCAGACGTGTGCTCTTCCGATCTCATGACCTGGTCCTGCCAGAAGTTTCCTGTAGCAGTGCGTACTGAGCACTAGATAGC
RNA: AAUUUCUACUCUUGUAGAUAGGAAACUUCUGGCAGGACC
B8: CTGG (dsDNA)
DNA 1: GCTATCTAGTGCTCAGTACGCACTGCTGGAGGAAACTTCTGGCAGGACCAGGTCATGAGATCGGAAGAGCACACGTCTGAACTCCAGTCA
DNA 2: TGACTGGAGTTCAGACGTGTGCTCTTCCGATCTCATGACCTGGTCCTGCCAGAAGTTTCCTCCAGCAGTGCGTACTGAGCACTAGATAGC
RNA: AAUUUCUACUCUUGUAGAUAGGAAACUUCUGGCAGGACC
B9: GACA (dsDNA)
DNA 1: GCTATCTAGTGCTCAGTACGCACTGGACAAGGAAACTTCTGGCAGGACCAGGTCATGAGATCGGAAGAGCACACGTCTGAACTCCAGTCA
DNA 2: TGACTGGAGTTCAGACGTGTGCTCTTCCGATCTCATGACCTGGTCCTGCCAGAAGTTTCCTTGTCCAGTGCGTACTGAGCACTAGATAGC
RNA: AAUUUCUACUCUUGUAGAUAGGAAACUUCUGGCAGGACC
B10: GAAA (dsDNA)
DNA 1: GCTATCTAGTGCTCAGTACGCACTGGAAAAGGAAACTTCTGGCAGGACCAGGTCATGAGATCGGAAGAGCACACGTCTGAACTCCAGTCA
DNA 2: TGACTGGAGTTCAGACGTGTGCTCTTCCGATCTCATGACCTGGTCCTGCCAGAAGTTTCCTTTTCCAGTGCGTACTGAGCACTAGATAGC
RNA: AAUUUCUACUCUUGUAGAUAGGAAACUUCUGGCAGGACC
B11: CGGC (dsDNA)
DNA 1: GCTATCTAGTGCTCAGTACGCACTGCGGCAGGAAACTTCTGGCAGGACCAGGTCATGAGATCGGAAGAGCACACGTCTGAACTCCAGTCA
DNA 2: TGACTGGAGTTCAGACGTGTGCTCTTCCGATCTCATGACCTGGTCCTGCCAGAAGTTTCCTGCCGCAGTGCGTACTGAGCACTAGATAGC
RNA: AAUUUCUACUCUUGUAGAUAGGAAACUUCUGGCAGGACC
B12: CGGT (dsDNA)
DNA 1: GCTATCTAGTGCTCAGTACGCACTGCGGTAGGAAACTTCTGGCAGGACCAGGTCATGAGATCGGAAGAGCACACGTCTGAACTCCAGTCA
DNA 2: TGACTGGAGTTCAGACGTGTGCTCTTCCGATCTCATGACCTGGTCCTGCCAGAAGTTTCCTACCGCAGTGCGTACTGAGCACTAGATAGC
RNA: AAUUUCUACUCUUGUAGAUAGGAAACUUCUGGCAGGACC
B13: CGCG (dsDNA)
DNA 1: GCTATCTAGTGCTCAGTACGCACTGCGCGAGGAAACTTCTGGCAGGACCAGGTCATGAGATCGGAAGAGCACACGTCTGAACTCCAGTCA
DNA 2: TGACTGGAGTTCAGACGTGTGCTCTTCCGATCTCATGACCTGGTCCTGCCAGAAGTTTCCTCGCGCAGTGCGTACTGAGCACTAGATAGC
RNA: AAUUUCUACUCUUGUAGAUAGGAAACUUCUGGCAGGACC
B14: CTGC (dsDNA)
DNA 1: GCTATCTAGTGCTCAGTACGCACTGCTGCAGGAAACTTCTGGCAGGACCAGGTCATGAGATCGGAAGAGCACACGTCTGAACTCCAGTCA
DNA 2: TGACTGGAGTTCAGACGTGTGCTCTTCCGATCTCATGACCTGGTCCTGCCAGAAGTTTCCTGCAGCAGTGCGTACTGAGCACTAGATAGC
RNA: AAUUUCUACUCUUGUAGAUAGGAAACUUCUGGCAGGACC
B15: CTCG (dsDNA)
DNA 1: GCTATCTAGTGCTCAGTACGCACTGCTCGAGGAAACTTCTGGCAGGACCAGGTCATGAGATCGGAAGAGCACACGTCTGAACTCCAGTCA
DNA 2: TGACTGGAGTTCAGACGTGTGCTCTTCCGATCTCATGACCTGGTCCTGCCAGAAGTTTCCTCGAGCAGTGCGTACTGAGCACTAGATAGC
RNA: AAUUUCUACUCUUGUAGAUAGGAAACUUCUGGCAGGACC
B16: GAAC (dsDNA)
DNA 1: GCTATCTAGTGCTCAGTACGCACTGGAACAGGAAACTTCTGGCAGGACCAGGTCATGAGATCGGAAGAGCACACGTCTGAACTCCAGTCA
DNA 2: TGACTGGAGTTCAGACGTGTGCTCTTCCGATCTCATGACCTGGTCCTGCCAGAAGTTTCCTGTTCCAGTGCGTACTGAGCACTAGATAGC
RNA: AAUUUCUACUCUUGUAGAUAGGAAACUUCUGGCAGGACC
B17: GACC (dsDNA)
DNA 1: GCTATCTAGTGCTCAGTACGCACTGGACCAGGAAACTTCTGGCAGGACCAGGTCATGAGATCGGAAGAGCACACGTCTGAACTCCAGTCA
DNA 2: TGACTGGAGTTCAGACGTGTGCTCTTCCGATCTCATGACCTGGTCCTGCCAGAAGTTTCCTGGTCCAGTGCGTACTGAGCACTAGATAGC
RNA: AAUUUCUACUCUUGUAGAUAGGAAACUUCUGGCAGGACC

Target: dAsCas12a S542R (Acidaminococcus sp., UniProt U2UMQ6 1-1307, S542R;D908A;E993A;D1235A)
Assay: Spec-seq (native PAGE EMSA with sequencing of bound and unbound); 25 mM Tris-HCl pH 7.4, 150 mM KCl, 5 mM MgCl2, 10% glycerol, 1 mM DTT, 40 ng/uL salmon sperm DNA; 400 nM Cas12a, 480 nM crRNA, 50 nM library, 37 C 1 h; native PAGE at room temperature; high values mean tight binding
Details: protein: recombinant
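Also: relative affinity from the bound to unbound sequence frequency ratio in Spec-seq.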

Q: With B1 as the binder, how does the binding signal read?
A: -8.54 lnKA

Q: B2 was tested. Which binding signal did it give?
A: -8.56 lnKA

Q: Which binding signal does the source give for B3 here?
A: -8.76 lnKA

Q: With B4 as the binder, how does the binding signal read?
A: -8.54 lnKA

Q: For B5, which binding signal is on record?
A: -8.23 lnKA

Q: Which binding signal does the source give for B6 here?
A: -8.52 lnKA

Q: Which binding signal does the source give for B7 here?
A: -8.27 lnKA

Q: B8 was tested. Which binding signal did it give?
A: -8.46 lnKA

Q: How did the binding signal turn out when B9 was run?
A: -8.67 lnKA

Q: For B10, which binding signal is on record?
A: -8.7 lnKA

Q: With B11 as the binder, how does the binding signal read?
A: -8.51 lnKA

Q: Which binding signal does the source give for B12 here?
A: -8.62 lnKA

Q: With B13 as the binder, how does the binding signal read?
A: -8.29 lnKA

Q: For B14, which binding signal is on record?
A: -8.71 lnKA

Q: For B15, which binding signal is on record?
A: -6.92 lnKA

Q: With B16 as the binder, how does the binding signal read?
A: -8.59 lnKA

Q: Which binding signal does the source give for B17 here?
A: -8.46 lnKA

Target: d-enCas12a (Acidaminococcus sp., UniProt U2UMQ6 1-1307, E174R;S542R;K548R;D908A;E993A;D1235A)
Assay: as above
Details: protein: recombinant

Q: B1 was tested. Which binding signal did it give?
A: -1.48 lnKA

Q: Which binding signal does the source give for B2 here?
A: -5.57 lnKA

Q: Which binding signal does the source give for B3 here?
A: -5.73 lnKA

Q: With B4 as the binder, how does the binding signal read?
A: -5.79 lnKA

Q: With B5 as the binder, how does the binding signal read?
A: -5.82 lnKA

Q: Which binding signal does the source give for B6 here?
A: -4.5 lnKA

Q: How did the binding signal turn out when B7 was run?
A: -4.66 lnKA

Q: B8 was tested. Which binding signal did it give?
A: -5.9 lnKA

Q: With B9 as the binder, how does the binding signal read?
A: -4.44 lnKA

Q: With B10 as the binder, how does the binding signal read?
A: -5.87 lnKA

Q: With B11 as the binder, how does the binding signal read?
A: -5.63 lnKA

Q: Which binding signal does the source give for B12 here?
A: -5.84 lnKA

Q: Which binding signal does the source give for B13 here?
A: -3.31 lnKA

Q: For B14, which binding signal is on record?
A: -5.32 lnKA

Q: B15 was tested. Which binding signal did it give?
A: -3.29 lnKA

Q: How did the binding signal turn out when B16 was run?
A: -5.9 lnKA

Q: With B17 as the binder, how does the binding signal read?
A: -3.91 lnKA

Target: d-enCas12a-Ultra (Acidaminococcus sp., UniProt U2UMQ6 1-1307, E174R;S542R;K548R;M537R;F870L;D908A;E993A;D1235A)
Assay: as above
Details: protein: recombinant

Q: B1 was tested. Which binding signal did it give?
A: -0.384 lnKA

Q: For B2, which binding signal is on record?
A: -2.93 lnKA

Q: For B3, which binding signal is on record?
A: -3.26 lnKA

Q: How did the binding signal turn out when B4 was run?
A: -3.39 lnKA

Q: With B5 as the binder, how does the binding signal read?
A: -3.51 lnKA

Q: How did the binding signal turn out when B6 was run?
A: -1.29 lnKA

Q: Which binding signal does the source give for B7 here?
A: -1.69 lnKA

Q: How did the binding signal turn out when B8 was run?
A: -3.29 lnKA

Q: How did the binding signal turn out when B9 was run?
A: -1.74 lnKA

Q: B10 was tested. Which binding signal did it give?
A: -3.36 lnKA

Q: How did the binding signal turn out when B11 was run?
A: -3.15 lnKA

Q: How did the binding signal turn out when B12 was run?
A: -3.41 lnKA

Q: With B13 as the binder, how does the binding signal read?
A: -0.79 lnKA

Q: B14 was tested. Which binding signal did it give?
A: -2.48 lnKA

Q: With B15 as the binder, how does the binding signal read?
A: -0.685 lnKA

Q: Which binding signal does the source give for B16 here?
A: -3.33 lnKA

Q: B17 was tested. Which binding signal did it give?
A: -1.34 lnKA
